Measured values as given in PubChem BioAssay (NCATS).
Values without a mark were called inactive. Inconclusive results are not listed. Calls of active or inactive are those of the source. Unless noted, calls come from the whole dose curve; as a rule, active = well fitted curve in either direction with a large enough effect (not every such curve was filed as active); inconclusive = small, poorly fitted or top-dose-only effect, or another doubt; inactive = flat fitted curve, though single readings scatter.

What was measured:
[1] = AP1 Signaling Pathway (AID 357); settings: ME-180 AP-1-bla reporter, EGF-induced, beta-lactamase ratio, 5 h; at 7.69 µM (top of the series) unless noted;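 note: ME-180 reporter cells stimulated with EGF at its EC50 level; % is set by controls: 0 for no effect and ±100 for the full control effect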
Summary of the method: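 A ratiometric CCF4 readout (405 nm excitation; 460 and 530 nm emission) quantified AP-1-driven beta-lactamase in ME-180 cells after 5 h with compound and EC50 EGF; AC50 values were derived for activators and inhibitors.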

[2] = target: Cytochrome P450 1A2 (Homo sapiens) (UniProt P05177); assay: p450-cyp1a2 (AID 410; calls by dose curve; note: potency is the fitted concentration of half-maximal effect;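 for activity change, negative = inhibition: -100% = full effect of reference inhibitor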)
Sequence of Cytochrome P450 1A2 (Homo sapiens) (P05177 whole entry, looked up): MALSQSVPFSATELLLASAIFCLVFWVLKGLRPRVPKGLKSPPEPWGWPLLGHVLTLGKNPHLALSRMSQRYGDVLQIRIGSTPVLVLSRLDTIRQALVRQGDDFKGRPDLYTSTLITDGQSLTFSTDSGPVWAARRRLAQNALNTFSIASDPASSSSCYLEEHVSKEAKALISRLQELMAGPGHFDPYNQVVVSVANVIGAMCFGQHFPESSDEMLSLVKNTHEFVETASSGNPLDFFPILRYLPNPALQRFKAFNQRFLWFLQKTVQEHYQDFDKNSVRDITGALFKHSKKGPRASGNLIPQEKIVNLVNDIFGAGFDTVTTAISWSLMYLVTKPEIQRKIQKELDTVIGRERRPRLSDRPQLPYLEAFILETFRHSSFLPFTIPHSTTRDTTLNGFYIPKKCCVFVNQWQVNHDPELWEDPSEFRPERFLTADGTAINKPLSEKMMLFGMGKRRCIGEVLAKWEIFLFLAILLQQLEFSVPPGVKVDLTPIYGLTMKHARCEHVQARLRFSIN
Summary of the method: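 Luminescent demethylation readout: Luciferin-ME (100uM, equal to Km) turned over by 20nM CYP1A2 for 60 min at room temperature after NADPH regeneration addition, following 10 min compound preincubation. Normalization used 57 uM furafylline as full inhibition.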

[3] = NFAT Signaling Pathway (AID 444); settings: Jurkat NFAT-bla M1, carbachol, beta-lactamase ratio, 5 h; at 7.69 µM (top of the series) unless noted;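 note: carbachol stimulus at about its EC50 of 1 µM final; % is set by controls: 0 for no effect and ±100 for the full control effect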
Summary of the method: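 Jurkat cells with NFAT-driven β-lactamase reporter and co-expressed M1 receptor, stimulated with carbachol (final 1 uM, ~EC50), compound titration, 5 h at 37 °C. CCF4 loaded 1 h at RT; 460/530 nm ratio gave %activity and AC50.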

[4] = Stat Signaling Pathway (AID 446); settings: ME-180 (cervical carcinoma) SIE beta-lactamase reporter, IL-6 stimulated, 5 h; at 7.69 µM (top of the series) unless noted;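 note: ME-180 cervical cancer cells given 40 pM IL-6 alongside compound; SIE-controlled beta-lactamase reporter measured as 460/530 nm FRET emission ratio; % is set by controls: 0 for no effect and ±100 for the full control effect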
Summary of the method: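 Overnight-plated ME-180 cells bearing a STAT Inducible Element beta-lactamase reporter; 5 h co-exposure to compound and 40 pM IL-6; values normalized to 300 pM IL-6 and 125 nM JAK inhibitor controls.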

[5] = target: Glucocorticoid receptor (Homo sapiens) (UniProt P04150); assay: GR-GFP Redistribution (AID 450;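 active = compounds whose dose series gives a full or clear partial fitted curve of increased nuclear translocation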; note: potency is the fitted concentration of half-maximal effect); settings: U2OS GR-GFP nuclear translocation, laser cytometry, 2 h
Sequence of Glucocorticoid receptor (Homo sapiens) (P04150 whole entry, looked up, the tested form may be a part): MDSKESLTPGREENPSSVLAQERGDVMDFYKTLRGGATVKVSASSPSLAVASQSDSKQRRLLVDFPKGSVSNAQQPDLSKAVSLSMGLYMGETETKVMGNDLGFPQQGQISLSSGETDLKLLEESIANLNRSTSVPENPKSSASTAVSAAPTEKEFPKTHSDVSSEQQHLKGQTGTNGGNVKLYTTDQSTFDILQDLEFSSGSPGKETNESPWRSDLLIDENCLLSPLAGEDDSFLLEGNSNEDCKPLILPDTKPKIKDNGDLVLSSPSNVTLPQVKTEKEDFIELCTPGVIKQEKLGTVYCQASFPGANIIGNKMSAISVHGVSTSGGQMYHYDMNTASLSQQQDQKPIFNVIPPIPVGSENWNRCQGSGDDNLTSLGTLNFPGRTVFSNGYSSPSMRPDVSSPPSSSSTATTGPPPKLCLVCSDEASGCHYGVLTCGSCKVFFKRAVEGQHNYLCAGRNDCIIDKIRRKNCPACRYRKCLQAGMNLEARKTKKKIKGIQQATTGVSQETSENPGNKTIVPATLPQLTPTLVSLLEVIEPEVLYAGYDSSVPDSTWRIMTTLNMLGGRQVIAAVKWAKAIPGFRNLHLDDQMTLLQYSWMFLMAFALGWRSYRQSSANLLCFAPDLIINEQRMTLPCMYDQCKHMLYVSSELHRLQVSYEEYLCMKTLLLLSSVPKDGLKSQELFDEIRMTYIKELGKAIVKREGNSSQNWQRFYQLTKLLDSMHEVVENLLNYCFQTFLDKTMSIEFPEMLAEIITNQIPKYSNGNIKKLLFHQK

[6] = target: Glucocorticoid receptor (Homo sapiens) (UniProt P04150); assay: GR-EFC Redistribution (AID 451; calls by dose curve; note: potency is the fitted concentration of half-maximal effect); settings: CHO-K1 GR-EFC translocation, beta-gal luminescence, 2 h
Summary of the method: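 CHO-K1 cells expressing nuclear EA and GR-ED fragments of b-gal; compounds titrated up to 46 uM final, 2 h at 37 C. GR nuclear translocation read as complemented b-gal luminescence after 1 h RT detection.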

[7] = target: Mitogen-activated protein kinase 10 (Mus musculus) (UniProt Q61831); assay: JNK3 AlphaScreen Assay (AID 530);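 note: kinase came from lysate of stimulated human HepG2 cells; signal reports phosphorylation of biotinylated GST-cJun 1-79 at Ser73 with 10 µM ATP; % is set by controls: 0 for no effect and ±100 for the full control effect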
Summary of the method: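 Activity was read by AlphaScreen after JNK3-containing HepG2 lysate (cytokine pre-activated) phosphorylated biotinylated GST-cJun with 10 uM ATP at room temperature. Phospho-Ser73 cJun antibody with Protein-A acceptor beads provided detection.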

[8] = target: 3',5'-cyclic-AMP phosphodiesterase 4B (Homo sapiens) (UniProt Q07343); assay: qHTS Assay for Inhibitors of PDE-IV (AID 607; active = well fitted activation curve with a large enough effect in the main read-out, with a control signal flat, not every such curve was filed as active; note: % of control where 0% means no effect)
Sequence of 3',5'-cyclic-AMP phosphodiesterase 4B (Homo sapiens) (Q07343 whole entry, looked up): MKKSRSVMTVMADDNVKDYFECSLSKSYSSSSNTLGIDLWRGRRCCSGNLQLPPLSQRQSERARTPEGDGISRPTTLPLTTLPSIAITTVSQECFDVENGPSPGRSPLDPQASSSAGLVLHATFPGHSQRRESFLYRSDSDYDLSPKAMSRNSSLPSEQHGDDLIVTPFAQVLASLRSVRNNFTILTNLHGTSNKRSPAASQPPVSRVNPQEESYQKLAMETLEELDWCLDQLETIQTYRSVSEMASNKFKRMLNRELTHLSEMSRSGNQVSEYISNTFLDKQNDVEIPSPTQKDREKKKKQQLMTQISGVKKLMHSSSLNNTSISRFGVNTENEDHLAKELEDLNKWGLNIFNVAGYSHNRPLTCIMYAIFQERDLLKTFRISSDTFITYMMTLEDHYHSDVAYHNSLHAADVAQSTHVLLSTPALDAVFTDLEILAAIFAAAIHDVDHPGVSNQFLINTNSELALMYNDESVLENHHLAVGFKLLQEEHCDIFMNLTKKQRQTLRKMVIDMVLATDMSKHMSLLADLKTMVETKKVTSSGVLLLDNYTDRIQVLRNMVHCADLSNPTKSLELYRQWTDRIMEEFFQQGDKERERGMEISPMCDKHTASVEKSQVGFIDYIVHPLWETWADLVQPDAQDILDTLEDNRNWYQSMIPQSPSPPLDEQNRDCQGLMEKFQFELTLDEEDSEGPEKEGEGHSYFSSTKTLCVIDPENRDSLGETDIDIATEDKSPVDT
Summary of the method: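 Live HEK293 cells with a modified cyclic nucleotide-gated (CNG) channel report intracellular cAMP via membrane-potential dye fluorescence (ex 535/em 590 nm). Endogenous PDE-IV was targeted. Compounds were tested at up to 22.9 uM final; RO 20-1724 100 uM served as control.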

[9] = target: Cytochrome P450 2C9 (Homo sapiens) (UniProt P11712); assay: qHTS Assay for Inhibitors and Substrates of Cytochrome P450 2C9 (AID 883; active = well fitted curve in the direction sought with a large enough effect; an effect the other way counts as inactive or inconclusive; note: potency is the fitted concentration of half-maximal effect; nearly all actives have a fitted effect of over 60% in size)
Sequence of Cytochrome P450 2C9 (Homo sapiens) (P11712 whole entry, looked up): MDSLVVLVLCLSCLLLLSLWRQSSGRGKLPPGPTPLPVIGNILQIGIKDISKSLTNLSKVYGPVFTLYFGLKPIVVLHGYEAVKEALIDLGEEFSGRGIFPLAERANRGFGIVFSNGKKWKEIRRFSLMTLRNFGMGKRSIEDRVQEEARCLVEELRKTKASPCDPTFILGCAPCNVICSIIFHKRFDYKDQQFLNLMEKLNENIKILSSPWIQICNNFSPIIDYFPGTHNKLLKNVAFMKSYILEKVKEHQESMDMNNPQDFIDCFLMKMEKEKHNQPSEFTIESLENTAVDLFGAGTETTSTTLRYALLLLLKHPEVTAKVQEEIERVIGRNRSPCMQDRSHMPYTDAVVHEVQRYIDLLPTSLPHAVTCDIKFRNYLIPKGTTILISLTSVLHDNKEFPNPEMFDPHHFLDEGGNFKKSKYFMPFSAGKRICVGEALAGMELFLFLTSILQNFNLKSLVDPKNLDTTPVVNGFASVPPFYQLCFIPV
Summary of the method: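 10nM CYP2C9 + 100uM Luciferin-H (=KM), 25mM KPO4; cpd 10 min 37C; NADPH regen, 60 min 37C; stop/detect with P450 Glo-Buffer 20 min; luminescence. Norm. to 57uM sulphaphenazole as full inhibition.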

[10] = target: Cytochrome P450 2C19 (Homo sapiens) (UniProt P33261); assay: qHTS Assay for Inhibitors and Substrates of Cytochrome P450 2C19 (AID 899; active = well fitted curve in the direction sought with a large enough effect; an effect the other way counts as inactive or inconclusive; note: potency is the fitted concentration of half-maximal effect; nearly all actives have a fitted effect of over 60% in size)
Summary of the method: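 Luminescent read-out of luciferin formed from Luciferin-H EGE (10uM, equal to KM). Enzyme 5nM in 50mM KPO4; compound added, 10 min at 37C, then NADPH regenerating system for 60 min at 37C. Full inhibition defined by 57uM ketoconazole.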

[11] = target: Cytochrome P450 3A4 (Homo sapiens) (UniProt P08684); assay: qHTS Assay for Activators of Cytochrome P450 3A4 (AID 885; active = well fitted curve in the direction sought with a large enough effect; an effect the other way counts as inactive or inconclusive; note: nearly all actives have a fitted effect of over 65% in size)
Summary of the method: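 Using 20nM recombinant human CYP3A4 in potassium phosphate (200mM), substrate Luciferin-PPXE at 25uM, luminescent luciferin detection followed a 60-min RT NADPH reaction; data scaled to 57 uM ketoconazole.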

[12] = target: Guanine nucleotide-binding protein G(i) subunit alpha-1 (Homo sapiens) (UniProt P63096); assay: qHTS Assay for Inhibitors of RGS12 GoLoco Motif Activity (Green Fluorophore) (AID 879; active = well fitted curve in the direction sought with a large enough effect; an effect the other way counts as inactive or inconclusive;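 note: 0% = labeled peptide with Gαi1 and full inhibition = labeled peptide alone without protein; negative values mean loss of peptide binding seen as reduced polarization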)
Sequence of Guanine nucleotide-binding protein G(i) subunit alpha-1 (Homo sapiens) (P63096 whole entry, looked up): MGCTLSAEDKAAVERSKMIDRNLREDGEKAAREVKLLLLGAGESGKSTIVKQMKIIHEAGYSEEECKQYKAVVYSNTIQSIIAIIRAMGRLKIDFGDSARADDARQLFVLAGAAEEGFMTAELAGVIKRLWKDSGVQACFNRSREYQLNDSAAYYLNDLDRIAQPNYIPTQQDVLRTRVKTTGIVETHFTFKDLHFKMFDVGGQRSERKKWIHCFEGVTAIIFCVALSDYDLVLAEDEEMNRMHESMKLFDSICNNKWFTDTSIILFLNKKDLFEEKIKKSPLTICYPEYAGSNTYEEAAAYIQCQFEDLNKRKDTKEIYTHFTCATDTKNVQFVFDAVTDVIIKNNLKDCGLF
Summary of the method: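 A drop in FITC polarization marked displacement of the FITC-tagged RGS12 GoLoco peptide (10 nM) from Gαi1 (50 nM). Compounds were incubated 10 min at room temperature in Tris pH 7.5 buffer containing 150 mM NaCl, 0.1 mM GDP and 0.05% NP40; unlabeled peptide titration served as control.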

[13] = target: Muscarinic acetylcholine receptor M1 (Rattus norvegicus) (UniProt P08482); assay: qHTS Assay for Antagonists of Acetylcholine Muscarinic M1 Receptor: Measurement of IP-One Response (AID 944; active = well fitted curve in the direction sought with a large enough effect; an effect the other way counts as inactive or inconclusive; note: nearly all actives have a fitted effect of over 75% in size)
Summary of the method: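 IP1 accumulation measured via TR-FRET between d2-IP1 and Eu-cryptate anti-IP1 antibody after carbachol (200 nM, EC80) stimulation for 30 min; rat M1-transfected CHO cells received compound 10 min before agonist.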

[14] = target: Pyruvate kinase (Leishmania mexicana) (UniProt Q27686); assay: qHTS Validation Assay for Inhibitors of Leishmania Mexicana Pyruvate Kinase (AID 945; active = well fitted curve in the direction sought with a large enough effect; an effect the other way counts as inactive or inconclusive;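 note: 0% = DMSO only neutral control wells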)
Sequence of Pyruvate kinase (Leishmania mexicana) (Q27686 2-499 E452W): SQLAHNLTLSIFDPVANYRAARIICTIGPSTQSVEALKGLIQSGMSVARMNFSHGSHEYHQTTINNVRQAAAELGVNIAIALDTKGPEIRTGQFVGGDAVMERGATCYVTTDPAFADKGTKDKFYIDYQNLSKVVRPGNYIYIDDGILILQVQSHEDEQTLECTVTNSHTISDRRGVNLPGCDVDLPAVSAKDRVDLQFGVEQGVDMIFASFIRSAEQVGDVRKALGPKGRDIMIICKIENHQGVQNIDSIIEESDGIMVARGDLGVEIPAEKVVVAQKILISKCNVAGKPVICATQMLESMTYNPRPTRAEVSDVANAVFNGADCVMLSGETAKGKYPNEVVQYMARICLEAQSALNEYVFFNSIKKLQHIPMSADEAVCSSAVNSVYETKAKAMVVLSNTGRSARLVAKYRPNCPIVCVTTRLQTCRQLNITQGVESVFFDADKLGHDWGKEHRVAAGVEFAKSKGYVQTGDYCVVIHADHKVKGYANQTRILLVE
Summary of the method: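 qHTS eight-point titrations against 0.2 nM LmPYK (E451W) in imidazole buffer pH 7.2 with 0.5 mM PEP, 0.1 mM ADP; 1 h, room temperature. Readout: PKLight luminescence, normalized to neutral DMSO wells.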

[15] = target: Pyruvate kinase PKM (Homo sapiens) (UniProt P14618); assay: qHTS Assay for Activators of Human Muscle Pyruvate Kinase (AID 954; active = well fitted curve in the direction sought with a large enough effect, not every such curve was filed as active;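 note: 0% = uninhibited enzyme and -100% = no enzyme or full thiadiazolimine inhibition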)
Sequence of Pyruvate kinase PKM (Homo sapiens) (P14618 whole entry, looked up): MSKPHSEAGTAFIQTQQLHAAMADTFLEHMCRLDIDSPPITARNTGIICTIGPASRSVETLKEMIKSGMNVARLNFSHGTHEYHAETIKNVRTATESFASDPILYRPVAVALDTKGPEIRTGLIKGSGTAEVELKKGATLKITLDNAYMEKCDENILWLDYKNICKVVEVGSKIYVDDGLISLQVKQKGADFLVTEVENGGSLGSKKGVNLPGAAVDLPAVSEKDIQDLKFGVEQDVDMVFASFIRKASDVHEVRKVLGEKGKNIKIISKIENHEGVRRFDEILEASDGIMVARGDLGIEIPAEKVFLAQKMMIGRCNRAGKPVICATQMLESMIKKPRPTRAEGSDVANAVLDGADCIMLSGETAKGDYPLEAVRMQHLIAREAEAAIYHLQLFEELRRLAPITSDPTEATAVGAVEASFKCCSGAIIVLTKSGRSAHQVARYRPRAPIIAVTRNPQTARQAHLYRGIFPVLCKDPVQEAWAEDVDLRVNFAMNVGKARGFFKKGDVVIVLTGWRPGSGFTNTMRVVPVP
Summary of the method: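 Screening used highly purified human pyruvate kinase M2 under submaximal activity, with PEP at its Km and ADP below Km. After an hour at room temperature, ATP was read by luciferase luminescence.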

[16] = target: Alpha-galactosidase A (Homo sapiens) (UniProt P06280); assay: Counterscreen for Glucocerebrosidase Inhibitors: qHTS Assay for Human alpha-Galactosidase at pH 4.5 (AID 992; active = well fitted curve in the direction sought with a large enough effect; an effect the other way counts as inactive or inconclusive; note: 0% is about no effect)
Sequence of Alpha-galactosidase A (Homo sapiens) (P06280 whole entry, looked up): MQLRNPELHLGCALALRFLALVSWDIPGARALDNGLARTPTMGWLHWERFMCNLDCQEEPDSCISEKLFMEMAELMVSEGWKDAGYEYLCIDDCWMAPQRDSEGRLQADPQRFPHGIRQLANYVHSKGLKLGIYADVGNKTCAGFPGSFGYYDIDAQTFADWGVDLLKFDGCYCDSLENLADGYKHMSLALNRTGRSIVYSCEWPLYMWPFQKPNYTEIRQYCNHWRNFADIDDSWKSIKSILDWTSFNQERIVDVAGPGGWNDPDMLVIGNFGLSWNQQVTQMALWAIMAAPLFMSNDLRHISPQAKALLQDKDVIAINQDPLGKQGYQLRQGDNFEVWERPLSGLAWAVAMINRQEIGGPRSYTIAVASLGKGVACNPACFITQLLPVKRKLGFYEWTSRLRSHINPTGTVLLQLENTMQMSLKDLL
Summary of the method: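 Each compound is preincubated briefly with 2 nM enzyme before substrate addition (80 uM); plates then sit 20 min at ambient temperature, are quenched with 1M NaOH/1M glycine, and read fluorometrically.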

[17] = target: alpha-glucosidase (Oryza sativa, rice) (UniProt Q653V4); assay: Counterscreen for Glucocerebrosidase Inhibitors: qHTS Assay for Rice alpha-Glucosidase at pH 5.0 (AID 997; active = well fitted curve in the direction sought with a large enough effect; an effect the other way counts as inactive or inconclusive;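 note: 0% = full activity with enzyme and -100% = basal without enzyme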)
Summary of the method: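 Endpoint fluorogenic assay at pH 5.0: compounds (0.7 nM to 77 uM) titrated against 4 nM rice enzyme and 400 uM 4-MU-alpha-glucoside for 20 min at room temperature; NaOH/glycine stop, read ex 365/em 440 nm, Hill-fitted AC50.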

[18] = target: Cytochrome P450 2D6 (Homo sapiens) (UniProt P10635); assay: qHTS Assay for Inhibitors and Substrates of Cytochrome P450 2D6 (AID 891; active = well fitted curve in the direction sought with a large enough effect; an effect the other way counts as inactive or inconclusive;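 note: luciferin methyl ether substrate demethylated by CYP2D6 with NADPH regeneration; % is set by controls: 0 for no effect and ±100 for the full control effect; nearly all actives have a fitted effect of over 60% in size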)
Sequence of Cytochrome P450 2D6 (Homo sapiens) (P10635 whole entry, looked up): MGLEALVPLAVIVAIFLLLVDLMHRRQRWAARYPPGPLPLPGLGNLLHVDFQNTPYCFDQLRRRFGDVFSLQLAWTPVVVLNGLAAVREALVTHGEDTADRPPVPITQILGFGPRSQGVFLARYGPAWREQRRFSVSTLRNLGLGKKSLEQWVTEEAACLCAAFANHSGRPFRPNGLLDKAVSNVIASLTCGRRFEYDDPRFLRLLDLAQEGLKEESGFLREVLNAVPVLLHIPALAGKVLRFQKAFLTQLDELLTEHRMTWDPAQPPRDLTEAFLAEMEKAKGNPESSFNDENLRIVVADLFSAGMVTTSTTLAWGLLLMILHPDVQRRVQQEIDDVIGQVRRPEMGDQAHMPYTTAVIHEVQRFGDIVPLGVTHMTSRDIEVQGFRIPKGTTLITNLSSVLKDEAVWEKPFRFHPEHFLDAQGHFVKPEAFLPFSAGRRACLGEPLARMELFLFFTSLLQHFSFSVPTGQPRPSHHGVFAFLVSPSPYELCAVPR
Summary of the method: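 Luminescent read-out of luciferin formed by 5 nM human CYP2D6 demethylating 30 uM Luciferin-ME EGE (Km level) over 60 min at room temperature after NADPH regeneration addition. Data normalized to full inhibition by 1.43 uM quinidine.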

[19] = qHTS Assay for Identification of Small Molecule Agonists for Thrombopoietin (TPO) Signaling Pathway (AID 917; active = well fitted curve in the direction sought with a large enough effect; an effect the other way counts as inactive or inconclusive; note: % is set by controls: 0 for no effect and ±100 for the full control effect)
Summary of the method: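 Quantitative HTS for pathway activators: compounds were pin-transferred onto IL-3-starved Ba/F3 cells expressing human TPO receptor, TPO was added at its EC50 (26 pM final), and after 24 hrs at 37 C reporter luciferase was measured.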

Row | Structure (SMILES) | activity change, negative = inhibition [1] | Potency [2] | activity change, negative = inhibition [3] | activity, negative = inhibition [4] | Potency [5] | Potency [6] | Potency [7] | Potency [8] | Potency [9] | Potency [10] | activity change, negative = inhibition [2] | Potency [11] | outcome [12] | Potency [13] | outcome [14] | outcome [15] | outcome [16] | Potency [17] | Potency [18] | outcome [19]
1 | O=c1[nH]c2[nH]c(=S)[nH]c(=S)c2[nH]1 | -13.3% | 3.98 µM (active) | -1.66% | 15.5% | > 46 µM | > 9.22 µM | inactive | inactive | 1.26 µM (active) | 0.631 µM (active) | – | – | – | – | – | – | – | – | – | –
2 | C[C@]1(c2ccccc2)O[C@@H]2C[C@@H]3[C@@H]4CCC5=CC(=O)C=C[C@@]5(C)[C@]4(F)[C@H](O)C[C@]3(C)[C@@]2(C(=O)CO)O1 | 7.91% | – | -6.34% | -4.73% | < 2.95e-05 µM (active) | 0.00231 µM (active) | inactive | inactive | – | – | -16.4% [at 2.29 µM] | inactive | – | – | – | – | – | – | – | –
3 | CC(C)N(Cc1ccccc1)S(=O)(=O)c1n[nH]c(C(C)(C)C)n1 | -0.248% | inactive | 4.29% | -2.12% | > 46 µM | > 9.22 µM | inactive | inactive | 3.98 µM (active) | – | – | – | – | – | – | – | – | – | – | –
4 | Cc1ccccc1/C=C\C1=NCCN1 | -3.38% [at 38 µM] | 6.31 µM (active) | -1.9% [at 38 µM] | 5.08% [at 38 µM] | > 46 µM | > 46 µM | inactive | inactive | – | – | – | – | inactive | inactive | inactive | inactive | inactive | inactive | – | –
5 | Cc1sc2ccccc2[n+]1CCC(=O)O | 3.36% | inactive | 16.6% | 8% | > 46 µM | > 9.22 µM | inactive | inactive | – | – | – | – | – | – | – | – | – | – | inactive | –
6 | CNc1ncnc2c1ncn2[C@@H]1O[C@@H](CO)[C@H](O)[C@@H]1O | -19.9% [at 38 µM] | inactive | 0.83% [at 38 µM] | -6.86% [at 38 µM] | > 46 µM | > 46 µM | inactive | inactive | – | – | – | – | inactive | – | inactive | inactive | inactive | inactive | – | –
7 | OC[C@@H]1O[C@@H](n2cnc3c(NC4CCCC4)ncnc32)[C@@H](O)[C@H]1O | -0.201% [at 38 µM] | inactive | 1.91% [at 38 µM] | 12.2% [at 38 µM] | > 46 µM | > 46 µM | inactive | inactive | – | – | – | – | inactive | – | inactive | inactive | inactive | inactive | – | inactive
